TEAD-YAP block – TEAD-YAP interaction inhibition; inhibition, % at 9.12 µM; HEK-TIYL cells, TEAD-Gal4/YAP UAS-luciferase luminescence; 1.4% of 640,000 active; in the data active = inhibition above about 32%
GPR151 ag – human GPR151 activation; Q8TDV0; PathHunter beta-arrestin GPR151 cells, luminescence; activation, % at 11.2 µM; 1% of 650,000 active; in the data active = activation above about 4.9%
FBW7 activator – human FBW7 E3 ligase activation, primary screen | Q969H0 | AlphaScreen FBW7–phospho-cyclin E peptide binding, activator screen | normalized activity (activation), % at 26.1 µM | 0.13% of 650,000 active; in the data active = normalized activity above about 1.9%;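 note: purified mutant Fbw7 with reduced substrate affinity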
MITF inh – human MITF inhibition, primary screen; AlphaScreen MITF homodimerization, bead proximity signal; inhibition, % at 2.6 µM; O75030; AID 1259374; 0.91% of 650,000 active; in the data active = inhibition above about 50%
Target sequence (O75030 whole entry, looked up): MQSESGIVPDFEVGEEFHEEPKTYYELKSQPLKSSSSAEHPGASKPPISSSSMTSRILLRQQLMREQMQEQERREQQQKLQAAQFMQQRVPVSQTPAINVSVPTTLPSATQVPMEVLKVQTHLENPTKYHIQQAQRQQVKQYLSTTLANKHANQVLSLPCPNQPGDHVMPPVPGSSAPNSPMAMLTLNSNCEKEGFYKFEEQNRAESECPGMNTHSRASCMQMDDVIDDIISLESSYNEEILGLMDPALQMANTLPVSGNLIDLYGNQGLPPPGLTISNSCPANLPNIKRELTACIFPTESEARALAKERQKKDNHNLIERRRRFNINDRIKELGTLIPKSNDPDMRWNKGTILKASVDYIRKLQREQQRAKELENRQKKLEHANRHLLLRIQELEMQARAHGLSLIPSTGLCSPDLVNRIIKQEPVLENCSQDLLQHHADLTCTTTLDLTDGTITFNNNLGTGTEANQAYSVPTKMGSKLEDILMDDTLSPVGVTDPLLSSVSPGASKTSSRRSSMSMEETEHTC
MITF confirm – confirmation of human MITF inhibitors; shares compounds with MITF inh; AlphaScreen MITF homodimerization, biotin/His-MITF beads; inhibition, % at 2.6 µM; 16% of 4,700 active;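 active = inhibition above a cutoff derived from the DMSO control wells, cut at about 28% in these data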;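 note: inhibitors lower the bead chemiluminescence by keeping MITF from dimerizing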
AS interf ctr – optically interferes with AlphaScreen signal. shares compounds with MITF inh. LysRS AlphaScreen counterscreen, signal interference, triplicate. inhibition, % at 2.6 µM. 7.6% of 4,700 active. AID 1259376;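 active = inhibition above a cutoff derived from the DMSO control wells, cut at about 30% in these data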
Hits are given with their value. Only some compounds are listed: those with a hit (about 3.5% of all), similar ones and a draw of the others.

What do the screens show for `CCc1ccc(CNCCc2c[nH]c3ccccc23)cc1`?
TEAD-YAP block: inactive; GPR151 ag: inactive; FBW7 activator: inactive; MITF inh: inactive

Results for CC(=O)c1ccc(-c2ccccc2)cc1 ?
TEAD-YAP block: inactive; GPR151 ag: inactive; FBW7 activator: inactive; MITF inh: inactive

What do the screens show for `CCN1CCN(Cc2cccc(Br)c2)CC1`?
TEAD-YAP block: inactive; GPR151 ag: inactive; FBW7 activator: inactive; MITF inh: inactive

Results for O=C(COc1ccccc1)N1CCN(Cc2cccnc2)CC1 ?
TEAD-YAP block: inactive; GPR151 ag: inactive; FBW7 activator: inactive; MITF inh: 81.5; MITF confirm: inactive; AS interf ctr: inactive

Results for O=[N+]([O-])c1cccc(CN2CCN(Cc3ccc(F)cc3)CC2)c1 ?
TEAD-YAP block: inactive; GPR151 ag: inactive; FBW7 activator: inactive; MITF inh: 65.7; MITF confirm: inactive; AS interf ctr: inactive

What do the screens show for `CCc1nnc(NC(=O)CCc2nc(C3=CCN(C)CC3)no2)s1`?
TEAD-YAP block: inactive; GPR151 ag: inactive; FBW7 activator: inactive; MITF inh: 58.3; MITF confirm: 59.7; AS interf ctr: 39.0

Results for CCc1ccc(CN2CCN(Cc3cccc(Cl)c3)CC2)cc1 ?
TEAD-YAP block: inactive; GPR151 ag: inactive; FBW7 activator: inactive; MITF inh: 63.6; MITF confirm: inactive; AS interf ctr: inactive

What do the screens show for `COc1ccc(CN2CCN(c3ccccc3F)CC2)cc1OC`?
TEAD-YAP block: inactive; GPR151 ag: inactive; FBW7 activator: inactive; MITF inh: 52.3; MITF confirm: inactive; AS interf ctr: inactive

Results for CCOC(=O)C1=C(N)OC(C)=C(C(=O)OC(C)(C)C)C12C(=O)Nc1ccccc12 (stereo not given) ?
TEAD-YAP block: inactive; GPR151 ag: inactive; FBW7 activator: inactive; MITF inh: inactive

What do the screens show for `COc1ccccc1CN1CCN(C(=O)COc2cccc(C)c2)CC1`?
TEAD-YAP block: inactive; GPR151 ag: inactive; FBW7 activator: inactive; MITF inh: 80.4; MITF confirm: inactive; AS interf ctr: inactive

Results for CCOc1cc(CN2CCN(Cc3ccccc3)CC2)ccc1O ?
TEAD-YAP block: inactive; GPR151 ag: inactive; FBW7 activator: inactive; MITF inh: 55.8; MITF confirm: inactive; AS interf ctr: inactive

What do the screens show for `CCC(C)N1CCN(Cc2ccc(Cl)cc2)CC1` (stereo not given)?
TEAD-YAP block: inactive; GPR151 ag: inactive; FBW7 activator: inactive; MITF inh: 74; MITF confirm: inactive; AS interf ctr: inactive

Results for CCOc1ccc(CN2CCN(Cc3ccc(F)cc3)CC2)cc1 ?
TEAD-YAP block: inactive; GPR151 ag: inactive; FBW7 activator: inactive; MITF inh: 61.1; MITF confirm: inactive; AS interf ctr: inactive

How did CCN(CC(=O)Nc1ccc(C#N)c(Cl)c1)CC(=O)Nc1c(F)cccc1F do in these assays?
TEAD-YAP block: inactive; GPR151 ag: inactive; FBW7 activator: inactive; MITF inh: inactive

What do the screens show for `CCOC(=O)C1C2NC(=S)N(c3cccc(C)c3)C1(C)Oc1ccc(OC)cc12` (stereo not given)?
TEAD-YAP block: inactive; GPR151 ag: inactive; FBW7 activator: inactive; MITF inh: 58.7; MITF confirm: 49.6; AS interf ctr: 35.0

How did C/C(=C\C(=O)NC(C)Cc1ccccc1)c1ccccc1 (stereo not given) do in these assays?
TEAD-YAP block: inactive; GPR151 ag: inactive; FBW7 activator: inactive; MITF inh: inactive

What do the screens show for `CC(C)N1CCN(Cc2ccc([N+](=O)[O-])cc2)CC1`?
TEAD-YAP block: inactive; GPR151 ag: inactive; FBW7 activator: inactive; MITF inh: 66.6; MITF confirm: inactive; AS interf ctr: inactive

How did N#Cc1cc(F)c(N2CCNCC2)cc1Cl do in these assays?
TEAD-YAP block: inactive; GPR151 ag: inactive; FBW7 activator: inactive; MITF inh: inactive

Results for COc1cccc(CN2CCN(Cc3ccc(Br)cc3)CC2)c1 ?
TEAD-YAP block: inactive; GPR151 ag: inactive; FBW7 activator: inactive; MITF inh: 69.7; MITF confirm: inactive; AS interf ctr: inactive

Results for COc1cc(/C=C/[N+](=O)[O-])ccc1OC(=O)CCc1ccccc1 ?
TEAD-YAP block: inactive; GPR151 ag: inactive; FBW7 activator: inactive; MITF inh: inactive

What do the screens show for `N#Cc1ccc(NC(=O)CSc2n[nH]c(N)n2)cc1Cl`?
TEAD-YAP block: inactive; GPR151 ag: inactive; FBW7 activator: inactive; MITF inh: inactive

How did CCN(CC)P(=S)(c1ccc(N2CCOCC2)cc1)N(CC)CC do in these assays?
TEAD-YAP block: inactive; GPR151 ag: inactive; FBW7 activator: inactive; MITF inh: inactive

Results for CCOc1ccc(CN2CCN(Cc3cccc(Cl)c3)CC2)cc1 ?
TEAD-YAP block: inactive; GPR151 ag: inactive; FBW7 activator: inactive; MITF inh: 67; MITF confirm: inactive; AS interf ctr: inactive

How did CN1CCN(Cc2ccc(F)c(Br)c2)CC1 do in these assays?
TEAD-YAP block: inactive; GPR151 ag: inactive; FBW7 activator: inactive; MITF inh: 80.4; MITF confirm: inactive; AS interf ctr: inactive

Results for CCN1CCN(Cc2cccc(Cl)c2Cl)CC1 ?
TEAD-YAP block: inactive; GPR151 ag: inactive; FBW7 activator: inactive; MITF inh: inactive

Results for CCN1CCN(Cc2ccc(OC)c(C)c2C)CC1 ?
TEAD-YAP block: inactive; GPR151 ag: inactive; FBW7 activator: inactive; MITF inh: 53.4; MITF confirm: inactive; AS interf ctr: inactive

How did COc1cc(CN2CCN(C(C)C)CC2)cc(OC)c1OC do in these assays?
TEAD-YAP block: inactive; GPR151 ag: inactive; FBW7 activator: inactive; MITF inh: 82.2; MITF confirm: inactive; AS interf ctr: inactive

How did COC(NC(=O)c1ccccc1)C(Cl)(Cl)Cl (stereo not given) do in these assays?
TEAD-YAP block: inactive; GPR151 ag: inactive; FBW7 activator: inactive; MITF inh: inactive

What do the screens show for `CCOC(=O)C1C2NC(=S)N(C)C1(C)Oc1ccccc12` (stereo not given)?
TEAD-YAP block: inactive; GPR151 ag: inactive; FBW7 activator: inactive; MITF inh: inactive

Results for CCOC(=O)C1C2NC(=S)N(c3ccccc3OC)C1(C)Oc1c(OCC)cccc12 (stereo not given) ?
TEAD-YAP block: inactive; GPR151 ag: inactive; FBW7 activator: inactive; MITF inh: inactive

What do the screens show for `CCn1ccnc1P(=S)(N(C)C)N(C)C`?
TEAD-YAP block: inactive; GPR151 ag: inactive; FBW7 activator: inactive; MITF inh: inactive

What do the screens show for `Cc1ccc2nc(NC(=O)c3c(O)c4ccccc4n(CCC(C)C)c3=O)sc2c1`?
TEAD-YAP block: inactive; GPR151 ag: inactive; FBW7 activator: inactive; MITF inh: inactive

What do the screens show for `COc1cccc(N2CCN(Cc3cccc([N+](=O)[O-])c3)CC2)c1`?
TEAD-YAP block: inactive; GPR151 ag: inactive; FBW7 activator: inactive; MITF inh: 51.3; MITF confirm: inactive; AS interf ctr: inactive

Results for O=c1c(CN2CC=C(c3ccc(F)cc3)CC2)coc2ccccc12 ?
TEAD-YAP block: inactive; GPR151 ag: inactive; FBW7 activator: inactive; MITF inh: inactive

Results for COc1ccc(CCN(C)C2CCCN(C(=O)Cc3nonc3C)C2)cc1OC (stereo not given) ?
TEAD-YAP block: inactive; GPR151 ag: inactive; FBW7 activator: inactive; MITF inh: inactive

What do the screens show for `NNc1c([N+](=O)[O-])cc(C(F)(F)F)cc1[N+](=O)[O-]`?
TEAD-YAP block: inactive; GPR151 ag: inactive; FBW7 activator: inactive; MITF inh: inactive

Screens deposited in PubChem by The Scripps Research Institute Molecular Screening Center.
